High-throughput results from PubChem BioAssay.
ELG1 DNA repair: qHTS screen for small molecules that inhibit ELG1-dependent DNA repair in human embryonic kidney (HEK293T) cells expressing luciferase-tagged ELG1; Potency, µM (titrated, usually from 46.1 µM), for inactives: top-dose activity change, negative = inhibition, actives largely listed as inhibitors; 330,000 tested, 2.3% active; HEK293T ELG1-luciferase reporter, luminescence, 16 h; DNA damage induced by 5-fluorouridine; further: potency means the concentration at half of the fitted maximal effect; nearly all actives have a fitted effect of over 55% in size
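Luminescence from the luciferase reporter, measured 30 min after ONE-Glo reagent at room temperature, was the read-out. Beforehand, 2,000 cells per well were exposed for 16 hr at 37 °C to 5-fluorouridine together with compound or vehicle.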
IL-1B inflam inh: qHTS for Inhibitors of Inflammasome Signaling: IL-1-beta AlphaLISA Primary Screen; 360,000 tested, 4.7% active; THP-1 LPS/ATP IL-1B secretion, AlphaLISA, 16 h; hits give low values; activity change, % at 57.5 µM; in the data active means activity change below about -50%; inconclusive means mostly about -30% to -49%
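THP-1 cells pretreated 1 hr with compounds (up to 57.5 uM final), then stimulated with LPS (250 ng/mL final) plus ATP (1.25 mM final); secreted IL-1B measured by AlphaLISA after 16 hr, decreased signal indicating inhibition.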
TDP1 cell noCPT: qHTS for Inhibitors of human tyrosyl-DNA phosphodiesterase 1 (TDP1): qHTS in cells in absence of CPT; DT40 Tdp1-/- hTDP1 cells, no CPT, ATP luminescence, 48 h; Potency, µM (top dose mostly 46.2 µM), for inactives: at the top dose activity change, negative = growth inhibition, hits mostly inhibitors; 420,000 tested, 15% active; AID 686978, 2013; further: potency means the concentration at half of the fitted maximal effect; nearly all actives have a fitted effect of over 55% in size
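Chicken DT40 Tdp1-/- cells stably complemented with human TDP1 were seeded at 400 cells/well with DMSO in place of 20 nM camptothecin. After compound pinning, cells grew at least 48 hr at 37 °C; viability read by CellTiter-Glo luminescence.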
HT1080 IDH1KD tx: qHTS for induction of synthetic lethality in tumor cells producing 2HG: qHTS for the HT-1080-IDH1KD cell line. HT-1080 IDH1 knockdown viability, ATP luminescence, 48 h. Potency, µM (top dose mostly 46.1 µM), for the others: top-dose activity, negative = toxicity, actives largely listed as cytotoxic. 360,000 tested, 2% active;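 further: potency means the concentration at half of the fitted maximal effect; 0% = DMSO wells and -100% = cell-free medium wells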
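HT-1080-IDH1KD cells (IDH1 knocked down), 750/well in RPMI with 5% FBS, treated with compound 48 h at 37 degrees C. Viability by CellTiter-Glo luminescence, normalised to DMSO and no-cell wells; concentration-response curves classed.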
TDP1 cell CPT: qHTS for Inhibitors of human tyrosyl-DNA phosphodiesterase 1 (TDP1): qHTS in cells in presence of CPT | 420,000 tested, 12% active | Potency, µM (top dose mostly 46.2 µM), for the others: at the top dose activity change, negative = growth inhibition, actives largely listed as inhibitors | chicken DT40 Tdp1-/-;hTDP1 cells + 20 nM CPT, ATP luminescence, 48 h | AID 686979, 2013; further: potency means the concentration at half of the fitted maximal effect; nearly all actives have a fitted effect of over 55% in size
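Chicken DT40 Tdp1-/- cells complemented with human TDP1, 400 cells/well, exposed to compounds plus 20 nM camptothecin for at least 48 h at 37 C; viability read as ATP content by CellTiter-Glo luminescence.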
HT1080-NT tox: qHTS for induction of synthetic lethality in tumor cells producing 2HG: qHTS for the HT-1080-NT fibrosarcoma cell line; HT-1080-NT fibrosarcoma viability, CellTiter-Glo ATP luminescence, 48 h; Potency, µM (series often up to 46.1 µM), inactives show top-dose activity, negative = less viability, hits mostly cytotoxic; 360,000 tested, 1.6% active;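 further: NT is the 2HG producing partner of a matched IDH1 knockdown line; potency means the concentration at half of the fitted maximal effect; 0% = DMSO-treated cells and -100% = media-only wells without cells; nearly all actives have a fitted effect of over 55% in size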
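Luminescent CellTiter-Glo readout after 48 hours of compound exposure at 37 degrees C defined viability of HT-1080-NT cells. Activity was normalized to DMSO wells and cell-free media wells; concentration-response curves were fitted and assigned curve classes.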
* = called active by the depositor; ? = inconclusive; . = not tested or not shown. A selection: hits, their analogues and other compounds. The true share with any hit is near 19%. Unless noted, the call rests on the fitted dose curve; in most records, active means well fitted curve in the direction sought with a large enough effect; inconclusive means small, poorly fitted or top-dose-only effect, or another doubt; inactive means no such curve, though single readings can be large; an effect the other way counts as inactive or inconclusive. Unless noted, on the % scale 0 is the no-effect control and ±100 the full control effect.

SMILES	ELG1 DNA repair	IL-1B inflam inh	TDP1 cell noCPT	HT1080 IDH1KD tx	TDP1 cell CPT	HT1080-NT tox
O=S(=O)(c1ccccc1)N1c2cc(Cl)ccc2Oc2nc3ccccc3nc21	-7%	-8	10µM*	-14%	?	-13%
O=C(c1ccncc1)N1CCN(c2cc(-c3ccccc3)nc3cc(-c4cccc(Cl)c4)nn23)CC1	.	6	7.3µM*	3%	12µM*	7%
CS(=O)(=O)N1CCC2(CC1)CN(Cc1nccs1)C2	.	.	-6%	.	8%	.
CCn1nc(C)cc1C(=O)N1CCCC(N2CCN(c3cccc(Cl)c3)CC2)C1 (stereo unspecified)	-16%	.	.	.	.	.
CC(=O)N1CCN(Cc2nc3cc(NC(=O)c4ccccc4C)ccc3n2C)CC1	-9%	27	-20%	15%	-5%	15%
CC(C)(C)OC(=O)N[C@H](C(=O)OC(C)(C)C)c1ccc2ccccc2c1	6%	6	-27%	5%	8.2µM*	-1%
Cc1nc2cc(-c3ccc(Cl)cc3)nn2c(C)c1CCC(=O)N1CCN(c2ccccc2)CC1	.	.	-1%	.	-11%	.
Cc1nnc(N2C(=O)c3oc4ccccc4c(=O)c3C2c2ccc(Cl)cc2)s1 (stereo unspecified)	.	.	-24%	.	-22%	.
CC(C)Oc1ccc(F)cc1-c1cc(C(=O)Nc2ccc(C(C)(C)C)cc2)[nH]n1	.	15	3.3µM*	18µM*	6.5µM*	23µM*
Cc1ccccc1N(C)C(=O)c1noc2c1COc1ccccc1-2	.	.	15µM*	.	23µM*	.
CC(=O)OCC1OC(n2cnc3c(Cl)nc(Cl)nc32)C(OC(C)=O)C1OC(C)=O (stereo unspecified)	.	.	21µM*	.	?	.
CCOC(=O)c1ccccc1NC(=O)COC(=O)Cc1ccccc1F	16%	19	-8%	4%	7%	0%
COC(=O)CC(=O)CSc1nc2cc(C(=O)NCC(C)C)ccc2c(=O)n1CCc1ccccc1	.	.	21µM*	.	?	.
COc1cc(CNc2ccc(N3CCCC3)cc2)ccc1OCc1ccccc1F	?	-20	4.6µM*	-4%	3.7µM*	-7%
Cc1c(C(=O)N2CCCC2)oc2c1-c1nn(CC(=O)NC(C)c3ccccc3)cc1CC2 (stereo unspecified)	.	.	23µM*	.	?	.
COCCN(C(=O)COC(=O)/C=C/c1ccc(C(F)(F)F)cc1)c1c(N)n(Cc2ccccc2)c(=O)[nH]c1=O	6%	-2	21µM*	-7%	21µM*	-11%
COc1ccc2nc3oc(C(=O)NCc4ccccc4OC)cc3cc2c1	.	.	1%	.	9%	.
Cn1cnnc1SCC(=O)c1c[nH]c2ccccc12	?	22	-7%	-9%	-14%	3%
Cc1ccc(CN2CCC2(C)C(=O)NC(C)C)cc1 (stereo unspecified)	.	14	?	?	?	0%
Cc1ccccc1C(=O)Nc1cccc(-c2nc3cccnc3s2)c1	.	.	18µM*	.	?	.
COc1ccc(-c2cc(NC(C)=O)c3ncc(-c4cccc(C(C)=O)c4)n3c2)cc1OC	.	?	21µM*	?	21µM*	-23%
CCC1CN(C(=O)NCc2ccc(C)cc2)c2cc(Cl)ccc2O1 (stereo unspecified)	-22%	-26	23µM*	0%	21µM*	-6%
O=C1CCC2CN3CCc4c([nH]c5ccccc45)C3CC2C1 (stereo unspecified)	.	-1	21µM*	-15%	?	-5%
Cc1ccc(-c2nc3cnccn3c2Nc2c(C)cccc2C)o1	?	13	10µM*	-14%	5.8µM*	-17%
Cc1nc(-c2ccccc2)sc1C(=O)Nc1ccccc1F	24%	-14	-21%	-3%	-1%	-16%
SMILES	ELG1 DNA repair	IL-1B inflam inh	TDP1 cell noCPT	HT1080 IDH1KD tx	TDP1 cell CPT	HT1080-NT tox
CCOc1ccccc1Nc1nc2ccccc2c2nncn12	.	.	?	.	-24%	.
C[C@@H](NCc1cc(Br)cc2[nH]c(=O)c(=O)[nH]c12)P(=O)(O)O	.	.	-10%	.	-14%	.
CCN1CCN(c2nc(-c3cccs3)nc3ccccc23)CC1	-3%	?	-23%	0%	-24%	-5%
COc1ccc(-c2cc3nc(-c4ccccc4)cc(N4CCN(C(=O)c5ccoc5)CC4)n3n2)cc1	.	-23	8.2µM*	-13%	?	-13%
Cc1cc(C)cc(N2C(=O)CC(c3ccc(C(F)(F)F)cc3)C3=C2COC3=O)c1 (stereo unspecified)	.	.	3%	.	5%	.
CCCN1Cc2cccc(C(=O)Nc3ccccc3C(=O)OC)c2C1=O	.	.	16µM*	.	23µM*	.
NC(=O)CSc1cn(Cc2cccc(F)c2)c2ccccc12	-5%	-8	?	-10%	13µM*	-23%
O=C(COC(=O)Cc1ccc(S(=O)(=O)N2CCOCC2)s1)Nc1ccccc1Cl	-2%	19	4%	3%	?	5%
CC(=O)c1ccc(OCc2cc(C(=O)N3CCOCC3)no2)cc1	?	5	-11%	3%	-23%	13%
Cc1cccc(NC(=O)CCC(=O)OCC(=O)c2ccc(Oc3ccc([N+](=O)[O-])cc3)cc2)c1	?	15	?	-10%	21µM*	-6%
CCOC(=O)c1[nH]c(C)c(C(=O)NC(CC)Cc2ccccc2)c1C (stereo unspecified)	.	.	16µM*	.	?	.
